Measured values published in PubChem BioAssay AID1159580 (chemical genetic matrix, 2015).
Among all 5,500 compounds or so, about 2,000 (36%) were called active. Roughly 18% stayed inconclusive and do not appear here. Rule as the data show it: active = normalized growth mostly below about 0.91 (no sharp cut-off); inconclusive = no clear call, values can overlap the other calls; inactive = mostly above about 0.92. The list shows a part of the results.

Test: chemical genetic growth profiling, strain panel (AID 1159580);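 also: tested at 20 µM; growth read once vehicle control cultures reached saturation at 30 °C; 1 = growth at the plate median or of vehicle wells; lower values mean less growth of the strain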
Settings: growth OD

Measured: normalized growth

Nc1c2ccccc2nc2ccccc12
active: S. cerevisiae deletion strains, locus YJR075W, strain HOC1, active compounds read low 0.646 | S. cerevisiae deletion strains, locus YKL085W, strain MDH1 (second series), active compounds read low 0.872 | S. cerevisiae deletion strains, locus YKL085W, strain MDH1, active compounds read low 0.872 | S. cerevisiae deletion strains, locus YKL160W, strain elf1, active compounds read low 0.562 | S. cerevisiae deletion strains, locus YKL190W, strain CNB1, active compounds read low 0.64 | S. cerevisiae deletion strains, locus YKR001C, strain vps1, active compounds read low 0.481 | S. cerevisiae deletion strains, locus YKR091W, strain srl3, active compounds read low 0.925 | S. cerevisiae deletion strains, locus YLL001W, strain dnm1, active compounds read low 0.476 | S. cerevisiae deletion strains, locus YLL026W, active compounds read low 0.555 | S. cerevisiae deletion strains, locus YLL041C, strain sdh2, active compounds read low 0.784 | S. cerevisiae deletion strains, locus YLR027C, strain aat2, active compounds read low 0.453 | S. cerevisiae deletion strains, locus YLR058C, strain SHM2, active compounds read low 0.613 | S. cerevisiae deletion strains, locus YLR102C, strain apc9, active compounds read low 0.823 | S. cerevisiae deletion strains, locus YLR221C, strain rsa3, active compounds read low 0.516 | S. cerevisiae deletion strains, locus YLR258W, strain gsy2, active compounds read low 0.53 | S. cerevisiae deletion strains, locus YLR262C, strain YPT6 (second series), active compounds read low 0.843 | S. cerevisiae deletion strains, locus YLR268W, strain sec22, active compounds read low 0.515 | S. cerevisiae deletion strains, locus YLR320W, strain mms22, active compounds read low 0.565 | S. cerevisiae deletion strains, locus YLR330W, strain CHS5, active compounds read low 0.886 | S. cerevisiae deletion strains, locus YLR342W, strain FKS1 (second series), active compounds read low 0.713 | S. cerevisiae deletion strains, locus YLR342W, strain FKS1, active compounds read low 0.792 | S. cerevisiae deletion strains, locus YLR357W, strain rsc2, active compounds read low 1.2 [resistant] | S. cerevisiae deletion strains, locus YLR370C, strain arc18, active compounds read low 0.7 | S. cerevisiae deletion strains, locus YLR384C, strain iki3, active compounds read low 0.853 | S. cerevisiae deletion strains, locus YLR418C, strain cdc73, active compounds read low 0.689 | S. cerevisiae deletion strains, locus YML016C, strain PPZ1, active compounds read low 0.847 | S. cerevisiae deletion strains, locus YML032C, strain rad52, active compounds read low 0.314 | S. cerevisiae deletion strains, locus YML120C, strain ndi1, active compounds read low 0.582 | S. cerevisiae deletion strains, locus YML124C, strain tub3, active compounds read low 0.743 | S. cerevisiae deletion strains, locus YMR058W, strain fet3, active compounds read low 0.639 | S. cerevisiae deletion strains, locus YMR078C, strain ctf18, active compounds read low 0.763 | S. cerevisiae deletion strains, locus YMR129W, active compounds read low 0.693 | S. cerevisiae deletion strains, locus YMR205C, strain PFK2, active compounds read low 0.634 | S. cerevisiae deletion strains, locus YMR223W, strain ubp8, active compounds read low 0.557 | S. cerevisiae deletion strains, locus YMR263W, strain SAP30, active compounds read low 0.767 | S. cerevisiae deletion strains, locus YNL067W, strain RPL9B, active compounds read low 0.606 | S. cerevisiae deletion strains, locus YNL128W, strain TEP1, active compounds read low 0.733 | S. cerevisiae deletion strains, locus YNL153C, strain GIM3, active compounds read low 0.713 | S. cerevisiae deletion strains, locus YNL183C, strain NPR1, active compounds read low 0.771 | S. cerevisiae deletion strains, locus YNL209W, strain ssb2, active compounds read low 0.663 | S. cerevisiae deletion strains, locus YNL233W, strain BNI4, active compounds read low 0.74 | S. cerevisiae deletion strains, locus YNL248C, strain rpa49, active compounds read low 0.445 | S. cerevisiae deletion strains, locus YNL250W, strain rad50, active compounds read low 0.78 | S. cerevisiae deletion strains, locus YNL271C, strain bni1, active compounds read low 0.87 | S. cerevisiae deletion strains, locus YNL298W, strain CLA4, active compounds read low 0.847 | S. cerevisiae deletion strains, locus YNL307C, strain MCK1, active compounds read low 0.715 | S. cerevisiae deletion strains, locus YNL322C, strain KRE1, active compounds read low 0.698 | S. cerevisiae deletion strains, locus YNR049C, strain mso1, active compounds read low 0.672 | S. cerevisiae deletion strains, locus YNR052C, strain pop2, active compounds read low 0.778 | S. cerevisiae deletion strains, locus YOL012C, strain htz1 2.35 [resistant] | S. cerevisiae deletion strains, locus YOL147C, strain pex11, active compounds read low 0.661 | S. cerevisiae deletion strains, locus YOR001W, strain rrp6, active compounds read low 0.309 | S. cerevisiae deletion strains, locus YOR061W, strain CKA2, active compounds read low 0.824 | S. cerevisiae deletion strains, locus YOR069W, strain VPS5, active compounds read low 0.811 | S. cerevisiae deletion strains, locus YOR070C, strain gyp1, active compounds read low 0.625 | S. cerevisiae deletion strains, locus YOR080W, strain dia2, active compounds read low 0.783 | S. cerevisiae deletion strains, locus YOR083W, strain WHI5, active compounds read low 0.501 | S. cerevisiae deletion strains, locus YOR106W, strain vam3, active compounds read low 0.445 | S. cerevisiae deletion strains, locus YOR136W, strain idh2, active compounds read low 0.805 | S. cerevisiae deletion strains, locus YOR144C, strain elg1, active compounds read low 0.752 | S. cerevisiae deletion strains, locus YOR184W, strain ser1, active compounds read low 0.41 | S. cerevisiae deletion strains, locus YOR231W, strain MKK1, active compounds read low 0.67 | S. cerevisiae deletion strains, locus YOR265W, strain rbl2, active compounds read low 0.706 | S. cerevisiae deletion strains, locus YOR270C, strain vph1, active compounds read low 0.599 | S. cerevisiae deletion strains, locus YOR290C, strain snf2, active compounds read low 0.371 | S. cerevisiae deletion strains, locus YOR316C, strain cot1, active compounds read low 0.808 | S. cerevisiae deletion strains, locus YPL051W, strain arl3, active compounds read low 0.696 | S. cerevisiae deletion strains, locus YPL055C, strain LGE1, active compounds read low 0.659 | S. cerevisiae deletion strains, locus YPL078C, strain atp4, active compounds read low 0.674 | S. cerevisiae deletion strains, locus YPL106C, strain sse1, active compounds read low 0.781 | S. cerevisiae deletion strains, locus YPL240C, strain hsp82, active compounds read low 0.8 | S. cerevisiae deletion strains, locus YPL241C, strain CIN2, active compounds read low 0.837 | S. cerevisiae deletion strains, locus YPL256C, strain CLN2, active compounds read low 0.778 | S. cerevisiae deletion strains, locus YPR119W, strain clb2, active compounds read low 0.862 | S. cerevisiae deletion strains, locus YPR167C, strain met16, active compounds read low 0.758 | S. cerevisiae deletion strains, strain wtn01, active compounds read low 0.42 | S. cerevisiae strains, strain wild type, active compounds read low 0.601
inactive: S. cerevisiae deletion strains, locus YKL009W, strain mrt4, active compounds read low 0.909 | S. cerevisiae deletion strains, locus YKL068W, active compounds read low 0.988 | S. cerevisiae deletion strains, locus YKR026C, strain gcn3, active compounds read low 0.968 | S. cerevisiae deletion strains, locus YLR039C, strain RIC1, active compounds read low 0.99 | S. cerevisiae deletion strains, locus YLR113W, strain HOG1, active compounds read low 0.979 | S. cerevisiae deletion strains, locus YLR262C, strain YPT6, active compounds read low 0.915 | S. cerevisiae deletion strains, locus YLR371W, strain rom2, active compounds read low 0.948 | S. cerevisiae deletion strains, locus YMR125W, strain sto1, active compounds read low 0.919 | S. cerevisiae deletion strains, locus YMR231W, strain pep5, active compounds read low 0.985 | S. cerevisiae deletion strains, locus YMR307W, strain GAS1, active compounds read low 1.13 | S. cerevisiae deletion strains, locus YNL071W, strain lat1, active compounds read low 0.977 | S. cerevisiae deletion strains, locus YNL322C, strain KRE1 (second series), active compounds read low 0.981 | S. cerevisiae deletion strains, locus YOL006C, strain TOP1, active compounds read low 0.67 | S. cerevisiae deletion strains, locus YPR141C, strain kar3, active compounds read low 1.02 | S. cerevisiae deletion strains, locus YPR163C, strain tif3, active compounds read low 0.974
